These results are taken from PubChem BioAssay (Tox21).

“And” between values parts separate entries of the source, which are not always exact repeats. Equal values may be shown once. Inconclusive results are not listed. Where a structure was tested more than once in an assay, its records may differ in their call. The source made the active and inactive calls. Calls come from the whole dose curve; as a rule, active = well fitted curve in the direction sought with a large enough effect in the repeat runs; inconclusive = weak or mixed curves; inactive = no such curve, though single readings can be large; an effect the other way counts as inactive or inconclusive.
% is set by controls: 0 for no effect and ±100 for the full control effect; potency is the fitted concentration of half-maximal effect.

A short description of the first assay: qHTS RealTime-Glo MT Cell Viability Assay in HepG2 cells - 8 hour (AID 1224873). Note: nearly all actives have a fitted effect of over 55% in size. To be noted: RealTime-Glo luminescence; series mostly up to 76.8 µM. An outline of the steps: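 HepG2 cells mixed with RealTime-Glo MT reagents (NanoLuc plus cell-permeant prosubstrate) were seeded at 600 cells/well, incubated 5 h at 37 C/5% CO2, then pinned with compounds in DMSO; nonlytic luminescence tracked viability during 40 h treatment.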
A general note: In qHTS, concentration-response curves come from the screen itself.
Take `CCC(=O)Nc1ccc(Cl)c(Cl)c1`: the Potency result was “inactive”.

For `ClCC(Cl)CCl`, the Potency result was “inactive”.

Consider `O=[N+]([O-])/N=C1\NCCN1Cc1ccc(Cl)nc1`, for which the Potency result was “inactive”.

For `ClC(Cl)(Cl)c1ccccc1`, the Potency entry was “inactive”.

For the compound `CCN(CC)C(=O)C(C)Oc1cccc2ccccc12` (stereo unspecified), the Potency result was “inactive”.

`CC(C)(C#N)N=NC(C)(C)C#N`: the Potency result is “inactive”.

As for `CCCCOCC1CO1` (stereo unspecified), the Potency result was “inactive”.

With `CS(=O)(=O)NC(=O)c1cc(Oc2ccc(C(F)(F)F)cc2Cl)ccc1[N+](=O)[O-]`, the Potency entry is “inactive”.

On to `CC(C)(c1ccccc1)c1ccc(O)cc1`, for which the Potency result is “inactive and 49 µM (active)”.

With `CC(C)Nc1ccc(Nc2ccccc2)cc1`, the Potency was 48.8 µM (active) and 38.9 µM (active).

In the case of `COP(=O)(NC(C)=O)SC` (stereo unspecified), the Potency result was “inactive”.

In the case of `C[N+](C)(C)C`, the Potency entry was “inactive”.

With `CC1CC(=O)O1` (stereo unspecified), the Potency result is “inactive”.

Take `CCOP(=S)(OCC)OP(=S)(OCC)OCC`: the Potency entry is “inactive”.

Regarding `CNC(=S)S`, the Potency entry is “inactive”.

As for `O=S(=O)(O)C(F)(F)C(F)(F)C(F)(F)C(F)(F)C(F)(F)C(F)(F)C(F)(F)C(F)(F)F`, the Potency result was “inactive”.

Turning to `CCOS(=O)(=O)OCC`, the Potency entry was “inactive”.

With `C=CC(Cl)CCl` (stereo unspecified), the Potency entry was “inactive”.

Take `C[C@]12CCC(=O)C=C1CC[C@@H]1[C@@H]2CC[C@@]2(C)[C@H]1CC[C@]2(C)O`: the Potency result is “inactive”.

In the case of `CC(C)(c1ccccc1)c1ccc(O)c(C(C)(C)c2ccccc2)c1`, the Potency is 48.5 µM (active) and 38.9 µM (active).

As for `OCCOCCO`, the Potency result is “inactive”.

Take `CCCCC(C#N)(Cn1cncn1)c1ccc(Cl)cc1` (stereo unspecified): the Potency entry was “inactive”.

With `Cl`, the Potency result was “inactive”.

In the case of `COP(=S)(OC)Oc1ccc(S(=O)(=O)N(C)C)cc1`, the Potency entry was “inactive”.

`O=C(O)c1nn(Cc2ccc(Cl)cc2Cl)c2ccccc12`: the Potency entry is “inactive”.

For the compound `CC(C)(O)C(=O)Nc1ccc([N+](=O)[O-])c(C(F)(F)F)c1`, the Potency entry was “inactive”.

As to `CNC(=O)Oc1cccc2c1OC(C)(C)C2`, the Potency result is “inactive”.

With `Oc1ccc(Cl)cc1Cl`, the Potency entry was “inactive”.

As for `CC[n+]1c(-c2ccccc2)c2cc(N)ccc2c2ccc(N)cc21`, the Potency entry was “inactive”.

`N#CC(c1ccccc1)c1ccccc1`: the Potency entry was “inactive”.

In the case of `[Cl-].[Cl-].[Cl-].[Fe+3]`, the Potency result was “inactive”.

`CCCCCCCCCCCCCl`: the Potency entry was “inactive”.

Regarding `CCCCOCCOC(C)=O`, the Potency result was “inactive”.

On to `[CH3][Sn]([Cl])([Cl])[Cl]`, for which the Potency entry was “inactive”.

For `Nc1ccc([N+](=O)[O-])cc1N`, the Potency result was “inactive”.

`ClC(Cl)(Cl)Br`: the Potency entry is “inactive”.

Consider `COc1ccc(C=O)cc1OC`, for which the Potency entry is “inactive”.

`Brc1ccc(Br)cc1`: the Potency entry is “inactive”.

The next assay can be described thus: qHTS RealTime-Glo MT Cell Viability Assay in HEK293 cells - 40 hour (AID 1224874). Note: nearly all actives have a fitted effect of over 50% in size. Particulars: RealTime-Glo luminescence; max response: stronger effect = lower value. In a few lines: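 Tox21 screen in HEK293 using RealTime-Glo MT chemistry, with cells and reagent co-dispensed. Luminescence proportional to viable cell number was captured at intervals during 40 h compound exposure at 37 C.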
In the case of `CCC(=O)Nc1ccc(Cl)c(Cl)c1`, the Potency was 22.3 µM (active) and 43.6 µM (active).

As to `ClCC(Cl)CCl`, the max response was 3.83% (inactive) and -1.84% (inactive).

`ClC(Cl)(Cl)c1ccccc1`: the max response was 8.54% (inactive) and -1.53% (inactive).

As for `CCN(CC)C(=O)C(C)Oc1cccc2ccccc12` (stereo unspecified), the max response is -27.1% (inactive) and -29.7% (inactive).

Take `CC(C)(C#N)N=NC(C)(C)C#N`: the max response is 5.82% (inactive) and -2% (inactive).

Take `CCCCOCC1CO1` (stereo unspecified): the max response is 4.37% (inactive) and 7.91% (inactive).

Regarding `CS(=O)(=O)NC(=O)c1cc(Oc2ccc(C(F)(F)F)cc2Cl)ccc1[N+](=O)[O-]`, the max response is 9.57% (inactive) and 9.32% (inactive).

`CC(C)Nc1ccc(Nc2ccccc2)cc1`: the Potency is 17.3 µM (active) and 17.4 µM (active).

For `COP(=O)(NC(C)=O)SC` (stereo unspecified), the max response is 1.36% (inactive) and 10.1% (inactive).

As for `C[N+](C)(C)C`, the max response was 4.13% (inactive) and -0.266% (inactive).

Regarding `CCOP(=S)(OCC)OP(=S)(OCC)OCC`, the max response was 3.87% (inactive) and 10.7% (inactive).

Consider `CNC(=S)S`, for which the max response was 24.9% (inactive) and 0.0192% (inactive).

Take `O=S(=O)(O)C(F)(F)C(F)(F)C(F)(F)C(F)(F)C(F)(F)C(F)(F)C(F)(F)C(F)(F)F`: the max response is -24.5% (inactive) and 0.151% (inactive).

For `CCOS(=O)(=O)OCC`, the max response was 6.05% (inactive).

For the compound `C=CC(Cl)CCl` (stereo unspecified), the max response is 19.1% (inactive) and 0.374% (inactive).

Turning to `C[C@]12CCC(=O)C=C1CC[C@@H]1[C@@H]2CC[C@@]2(C)[C@H]1CC[C@]2(C)O`, the Potency is 19.7 µM (active).

Take `CC(C)(c1ccccc1)c1ccc(O)c(C(C)(C)c2ccccc2)c1`: the Potency is 17.2 µM (active) and 43.6 µM (active).

Take `OCCOCCO`: the max response is -1.92% (inactive) and 3.49% (inactive).

Take `Cl`: the max response is 0.872% (inactive) and 8.14% (inactive).

Consider `O=C(O)c1nn(Cc2ccc(Cl)cc2Cl)c2ccccc12`, for which the max response is -3.1% (inactive) and 1.84% (inactive).

Consider `CC(C)(O)C(=O)Nc1ccc([N+](=O)[O-])c(C(F)(F)F)c1`, for which the Potency is 22.3 µM (active) and 17.9 µM (active).

As for `CNC(=O)Oc1cccc2c1OC(C)(C)C2`, the max response was -0.656% (inactive) and 0.539% (inactive).

In the case of `Oc1ccc(Cl)cc1Cl`, the max response was 3.11% (inactive).

For the compound `CC[n+]1c(-c2ccccc2)c2cc(N)ccc2c2ccc(N)cc21`, the Potency is 3.45 µM (active) and 2.13 µM (active).

For `N#CC(c1ccccc1)c1ccccc1`, the max response was -11% (inactive).

Take `[Cl-].[Cl-].[Cl-].[Fe+3]`: the max response was 0.374% (inactive).

Turning to `CCCCCCCCCCCCCl`, the max response is 0% (inactive) and 16.5% (inactive).

`CCCCOCCOC(C)=O`: the max response was 4.03% (inactive) and 1.95% (inactive).

As for `[CH3][Sn]([Cl])([Cl])[Cl]`, the max response was 17% (inactive) and 3.42% (inactive).

On to `Nc1ccc([N+](=O)[O-])cc1N`, for which the max response was 0.0622% (inactive) and -18.5% (inactive).

Regarding `ClC(Cl)(Cl)Br`, the max response was -0.387% (inactive) and 6.81% (inactive).

Take `COc1ccc(C=O)cc1OC`: the max response was 1.59% (inactive) and -6.52% (inactive).

Consider `Brc1ccc(Br)cc1`, for which the max response is 1.04% (inactive) and 3.61% (inactive).
